# Measured values reported in PubChem BioAssay (NCI).
# The panel holds about 83,000 compounds, 20% with a hit somewhere; the sample as a whole holds those more often.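 Interpretation: 100, growth as untreated; towards 0, rising growth inhibition; 0, no net growth; 0 to -100, cell death. Compounds scoring below 10 were considered active.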 A number with no mark means an inactive call. Calls of active or inactive are those of the source.
# What was measured:
# Assay in all cases: NCI-60 one-dose screen, 48 h (100 = growth as untreated, 0 = no growth, -100 = all killed)
# Conditions in all cases: 10 µM unless noted
# [1] = system: NCI-H23 lung
# [2] = system: NCI-H226 lung
# [3] = system: NCI-H322M lung
# [4] = system: HOP-62 NSCLC
# [5] = system: NCI-H460 lung
# [6] = system: HOP-92 NSCLC
# [7] = system: NCI-H522 lung
# [8] = system: A549/ATCC NSCLC
# [9] = system: 786-0 renal
# [10] = system: COLO 205 colon
# [11] = system: DU-145 prostate
# [12] = system: K-562 leukemia
# [13] = system: MALME-3M melanoma
# [14] = system: MDA-MB-231 breast
# [15] = system: RXF 393 renal
# [16] = system: SF-268 CNS
# [17] = system: SF-295 CNS
# [18] = system: SF-539 CNS
# [19] = system: UACC-257 melanoma
# [20] = system: M14 melanoma
SMILES,growth [1] [%],growth [2] [%],growth [3] [%],growth [4] [%],growth [5],growth [6] [%],growth [7],growth [8] [%],growth [9] [%],growth [10],growth [11] [%],growth [12] [%],growth [13] [%],growth [14] [%],growth [15] [%],growth [16] [%],growth [17],growth [18],growth [19] [%],growth [20]
COc1cc2ncnc(Nc3ccc(S(=O)(=O)Nc4cc(C)on4)cc3)c2cc1OCCCN1CCN(c2ccc(F)cc2)CC1,105,98.1,99.6,92.2,102%,125,91%,101,110,105%,112,89.8,99.3,89.6,105,97.9,102%,96.4%,106,108%
O=C1Nc2ccc(C(=O)O)cc2/C1=N/c1nnc(Sc2ccccc2)s1,104,98.5,116,95,107%,102,94.3%,99.9,102,124%,110,96.2,113,106,117,96.4,102%,96.8%,107,104%
O=C(OC(CO)C(=O)NC12CC3CC(CC(C3)C1)C2)c1ccc(Cl)cc1 (stereo not given),105,92.4,102,103,107%,87.2,99.3%,97.2,101,110%,103,95.5,104,105,103,104,100%,96%,100,97.6%
Nc1nc2ccccc2c2c(=O)c3cccc(Cl)c3sc12,80.3,94.4,89.1,81.8,61.5%,101,93.3%,76.8,96.2,57.2%,94.7,91.7,101,78.9,106,102,97.9%,88.4%,104,96.9%
COC(=O)CC[C@@H]1O[C@@H](c2cccc(C(F)(F)F)c2)[C@@H](O)[C@H]1O,94.2,103,103,103,102%,84.3,98.6%,107,103,108%,103,112,99.1,108,95.3,101,104%,97.2%,106,102%
COc1ccc(/C=N/C2=C(C#N)C(c3ccccc3)c3ccc4ccccc4c3O2)cc1 (stereo not given),29.9,51.5,43.7,22,8.64% (active),41.4,-7.09% (active),16.8,24.4,-26.3% (active),25.6,12.2,43.6,18.7,26,46.5,9% (active),-8.29% (active),48.4,2.72% (active)
O=c1c2cnn(-c3ccccc3)c2n2c(CN3CCOCC3)nnc2n1-c1ccccc1,108,104,108,78.1,102%,81.3,41.2%,76.9,92.6,96.5%,105,88.2,124,106,119,104,98.6%,99.2%,101,98.2%
